# Source: PubChem BioAssay
# Active and inactive are the calls of the source. How the calls were made is not given here.
# Target: Pantothenate synthetase (Mycobacterium tuberculosis (strain ATCC 25618 / H37Rv)) (UniProt P9WIL5)
# Experiment: Recombinant Mtb pantothenate synthetase (PanC) inhibitors, coupled enzyme, confirmatory (AID 375);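 further: 0% = full reaction with vehicle and 100% = no enzyme background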
# Conditions: coupled enzyme assay; at 10 µM, active compounds read high
# Chain of Pantothenate synthetase (Mycobacterium tuberculosis (strain ATCC 25618 / H37Rv)) (P9WIL5 whole entry, looked up): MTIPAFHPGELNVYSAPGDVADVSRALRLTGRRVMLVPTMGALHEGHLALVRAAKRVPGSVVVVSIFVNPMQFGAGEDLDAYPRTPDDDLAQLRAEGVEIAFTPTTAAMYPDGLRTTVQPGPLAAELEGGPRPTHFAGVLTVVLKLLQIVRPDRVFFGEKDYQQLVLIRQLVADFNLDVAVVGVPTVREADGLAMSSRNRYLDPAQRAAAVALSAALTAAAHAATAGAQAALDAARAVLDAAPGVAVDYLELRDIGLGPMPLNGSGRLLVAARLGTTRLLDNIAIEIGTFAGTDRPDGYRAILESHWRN
row,Compound,inhibition
1,COC(=O)c1[nH]c2ccc(C)cc2c1NC(=O)CN1CCCc2ccccc21,3% (inactive)
2,COc1ccc2oc(=O)c(C(=O)N3CCN(c4ccccc4F)CC3)cc2c1,0% (inactive)
3,C(=N\n1cnnc1)/c1cccc(OCCOc2ccccc2)c1,0% (inactive)
4,COc1ccc(Cl)cc1S(=O)(=O)n1cnc2ccccc21,1% (inactive)
5,CCOc1ccc(NCc2nnc(SCC(=O)Nc3cc(C)on3)n2-c2ccccc2OC)cc1,13% (inactive)
6,CCC(=O)c1cc(F)c(N2CCN(C(=O)c3ccco3)CC2)cc1C,7% (inactive)
7,O=C1C2C3C=CC(C3=C3CCCCC3)C2C(=O)N1c1ccccc1 (stereo not given),0% (inactive)
8,CCc1cn([C@H]2C[C@H](O)[C@@H](CO)O2)c(=O)[nH]c1=O,0% (inactive)
9,CC1(C)CC(=O)C2=C(C1)OC(=O)C2(NC(=O)c1cccs1)C(F)(F)F (stereo not given),1% (inactive)
10,N#Cc1c(N2C(=O)C3C4C=CC(C4)C3C2=O)sc2c1CCC2 (stereo not given),0% (inactive)
11,CC(=O)Nc1ccc(OCC(O)Cn2nc(C)nc2C)cc1 (stereo not given),4% (inactive)
12,c1ccc(Cc2nn3c(Cn4cnc5ccccc54)nnc3s2)cc1,4% (inactive)
13,Cc1ccc(CCP(=O)(O)CN2CCOCC2)cn1,0% (inactive)
14,Cc1ccc2cc(CN(Cc3ccc4c(c3)OCO4)Cc3nnnn3Cc3ccco3)c(=O)[nH]c2c1C,0% (inactive)
15,c1ccc(-c2noc(C3CCCCC3)n2)nc1,0% (inactive)
16,COC(=O)[C@@H](N)Cc1ccc(O)cc1,0% (inactive)
17,CCOC(=O)N1CCN(C(=O)c2ccc3nc4cc(Cl)ccc4c(=O)n3c2)CC1,8% (inactive)
18,CCOc1ccccc1NC(=O)CCSc1nc2n[nH]c(C)c2c(=N)n1-c1ccccc1Cl,10% (inactive)
19,Cc1cccc(NC(=O)CCCCCN2C(=O)c3ccccc3C2=O)n1,0% (inactive)
20,Cc1ccc(S(=O)(=O)C2(C(=O)NC3CCCC3)CC2)cc1,9% (inactive)

row,Compound,inhibition
1,COc1cccc(C2=NOC(C(=O)Nc3cc(C)nn3-c3ccccc3)C2)c1OC (stereo not given),0% (inactive)
2,O=S(=O)(c1ccccc1)N1CCN(S(=O)(=O)c2ccccc2)C1,0% (inactive)
3,CCSC1(SCC)N=C(N)C2(C#N)C(c3ccccc3)NC(C)=C(C)C12C#N (stereo not given),0% (inactive)
4,CCN1C(=O)Cc2cc(S(=O)(=O)N3CCOCC3)ccc21,9% (inactive)
5,Cc1cc(C)c2c(=O)n(CC(=O)NCCCN3CCOCC3)sc2n1,1% (inactive)
6,Cc1csc(NC(=O)CSc2nnc(Cc3cccn3C)n2-c2ccc(F)cc2)n1,0% (inactive)
7,Cn1c(=O)c2ncn(CC(=O)NCCOc3ccccc3)c2n(C)c1=O,0% (inactive)
8,Cc1ccc(-c2nnn(CC(=O)N(Cc3ccco3)C(C(=O)NC(C)(C)C)c3cccs3)n2)o1 (stereo not given),0% (inactive)
9,C=CCn1c(Br)nc2c1c(=O)[nH]c(=O)n2C,0% (inactive)
10,CC(C)(Oc1ccc(Cl)cc1)C(=O)NC1CCSC1=O (stereo not given),0% (inactive)
11,Cc1cn2c(-c3ccc(Cl)cc3)nnc2s1,0% (inactive)
12,CCOC(=O)CNC(=O)CSc1nnnn1-c1cc(C)ccc1C,10% (inactive)
13,Oc1ccc2ccccc2c1CN1CCN(c2ccccc2F)CC1,1% (inactive)
14,Cn1cnnc1SCC(=O)Nc1ccccc1Sc1ccccc1,7% (inactive)
15,COc1ccccc1Nc1ccc(C(=O)NC2CCCCC2)cn1,0% (inactive)
16,COc1ccc(-n2c(Cc3cccn3C)nnc2SCC(=O)Nc2cccc(OC)c2)cc1,2% (inactive)
17,Cc1c(C(=O)N2CCN(c3ccccc3)CC2)sc2ncnc(N3CCN(c4ccccc4)CC3)c12,0% (inactive)
18,COC(=O)C1=C(C)NC(C)=C(C(=O)OC)C1c1ccccc1[N+](=O)[O-],0% (inactive)
19,O=C(O)COc1ccc(S(=O)(=O)NCCc2ccccc2)cc1,6% (inactive)
20,Cc1ccc(NC(=O)CNc2cccc(C)c2C)c(C)c1,0% (inactive)
